# Measurements as given in PubChem BioAssay (EPA / NIEHS).
# Inconclusive results are not listed. Activity calls are given as the source filed them. Rule for the calls: active = hit-call score of the fitted dose curve at least 0.9, where 1 is the maximum; inconclusive = response in the unintended direction; inactive = score below 0.9.
# Tested on: not listed separately
# Assay: TOX21_PR_BLA_Followup_Agonist_viability: Viability Assessment in the Tox21 HEK293 Progesterone Receptor (PR) Agonism Beta-lactamase Follow-Up Assay (AID 2283935);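 note: signal loss means lower viability so actives are cytotoxic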
# Summary of the method: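 Luminescent ATP quantitation (CellTiter-Glo, 30 min, room temperature) in the same wells as the beta-lactamase read, on PR-UAS-bla HEK293T cells exposed to compound for 16 hr at 37C in 2% charcoal-stripped serum.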
row,SMILES,outcome
1,CCC1COC(Cn2cncn2)(c2ccc(Cl)cc2Cl)O1 (centres undefined),inactive
2,C[C@]12CC[C@H]3[C@@H](CCC4=CC(=O)CC[C@@H]43)[C@@H]1CC[C@@H]2OC(=O)CCc1ccccc1,inactive
3,C=C1C[C@@H]2[C@H](CC[C@]3(C)C(=O)CC[C@@H]23)[C@@]2(C)C=CC(=O)C=C12,inactive

# Target: PGR (gene 5241) (UniProt P06401)
# Assay: TOX21_PR_LUC_Followup_Antagonist: Tox21 HEK293 Progesterone Receptor (PR) Antagonism Luciferase Follow-Up Assay (AID 2283938);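 note: curve fitted upward as signal gain over DMSO baseline despite antagonist label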
# Summary of the method: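 HEK293-PR-A-luc cells were precultured 5 days in medium with 10% charcoal-stripped FBS, seeded 3,000/well, then exposed to compounds in DMSO for 16 h at 37C. Luciferase was read by ONE-Glo luminescence after 30 min at room temperature.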
# Sequence of PGR (gene 5241) (P06401 whole entry, looked up): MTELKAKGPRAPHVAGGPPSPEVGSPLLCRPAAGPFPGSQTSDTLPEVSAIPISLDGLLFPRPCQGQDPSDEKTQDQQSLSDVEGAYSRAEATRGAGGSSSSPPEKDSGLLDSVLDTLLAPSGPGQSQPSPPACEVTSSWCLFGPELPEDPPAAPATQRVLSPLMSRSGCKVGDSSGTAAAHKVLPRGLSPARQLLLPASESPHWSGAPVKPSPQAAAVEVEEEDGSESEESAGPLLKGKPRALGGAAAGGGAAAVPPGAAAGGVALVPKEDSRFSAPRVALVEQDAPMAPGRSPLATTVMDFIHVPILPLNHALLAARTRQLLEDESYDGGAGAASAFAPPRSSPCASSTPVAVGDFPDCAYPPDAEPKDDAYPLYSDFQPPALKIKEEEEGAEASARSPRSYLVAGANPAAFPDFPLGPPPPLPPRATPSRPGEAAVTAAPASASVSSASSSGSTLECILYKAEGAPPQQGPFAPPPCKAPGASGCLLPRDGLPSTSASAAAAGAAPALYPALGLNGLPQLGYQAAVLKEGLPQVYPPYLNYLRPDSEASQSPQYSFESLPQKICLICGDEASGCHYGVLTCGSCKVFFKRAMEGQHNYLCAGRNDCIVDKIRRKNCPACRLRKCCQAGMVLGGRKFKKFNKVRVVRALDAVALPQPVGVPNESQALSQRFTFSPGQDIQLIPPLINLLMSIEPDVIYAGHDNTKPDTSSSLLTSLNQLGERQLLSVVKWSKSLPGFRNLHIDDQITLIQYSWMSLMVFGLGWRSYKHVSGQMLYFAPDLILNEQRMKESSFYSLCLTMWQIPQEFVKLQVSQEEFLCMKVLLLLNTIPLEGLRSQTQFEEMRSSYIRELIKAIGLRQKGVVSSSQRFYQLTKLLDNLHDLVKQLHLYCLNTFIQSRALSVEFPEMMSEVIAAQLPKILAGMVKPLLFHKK
SMILES,AC50,outcome
CCC1COC(Cn2cncn2)(c2ccc(Cl)cc2Cl)O1 (centres undefined),36.3 µM (active),
C[C@]12CC[C@H]3[C@@H](CCC4=CC(=O)CC[C@@H]43)[C@@H]1CC[C@@H]2OC(=O)CCc1ccccc1,,inactive
C=C1C[C@@H]2[C@H](CC[C@]3(C)C(=O)CC[C@@H]23)[C@@]2(C)C=CC(=O)C=C12,,inactive

# Tested on: not listed separately
# Assay: TOX21_PR_LUC_Followup_Antagonist_viability: Viability Assessment in the Tox21 HEK293 Progesterone Receptor (PR) Antagonism Luciferase Follow-Up Assay (AID 2283940)
# Summary of the method: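 Read-out: CellTiter-Glo ATP luminescence, loss of signal taken as reduced viability. Cells: HEK293-PR-A-luc, 3,000/well, 5 h settling, then 16 h compound exposure at 37C, 0% CO2.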
row,SMILES,outcome
1,CCC1COC(Cn2cncn2)(c2ccc(Cl)cc2Cl)O1 (centres undefined),inactive
2,C[C@]12CC[C@H]3[C@@H](CCC4=CC(=O)CC[C@@H]43)[C@@H]1CC[C@@H]2OC(=O)CCc1ccccc1,inactive
3,C=C1C[C@@H]2[C@H](CC[C@]3(C)C(=O)CC[C@@H]23)[C@@]2(C)C=CC(=O)C=C12,inactive
